Measured values taken from PubChem BioAssay.
For part of these data: Potency and affinity values are given separately. Activity calls are given as the source filed them. Unless noted, the limit is not given here; nearly all actives have IC50 up to about 0.91 µM.

target: Protein kinase 7 (PK7), Plasmodium falciparum 3D7 (PF3D7_0213400) (UniProt Q7YTF7); experiment: inhibition of Plasmodium PK7 catalytic activity – biochemical, TCAMS antimalarial set, Kinase-Glo luminescence (AID 1159587; call rule not given here); settings: recombinant PfPK7, Kinase-Glo ATP depletion luminescence
Sequence (Q7YTF7 1-343): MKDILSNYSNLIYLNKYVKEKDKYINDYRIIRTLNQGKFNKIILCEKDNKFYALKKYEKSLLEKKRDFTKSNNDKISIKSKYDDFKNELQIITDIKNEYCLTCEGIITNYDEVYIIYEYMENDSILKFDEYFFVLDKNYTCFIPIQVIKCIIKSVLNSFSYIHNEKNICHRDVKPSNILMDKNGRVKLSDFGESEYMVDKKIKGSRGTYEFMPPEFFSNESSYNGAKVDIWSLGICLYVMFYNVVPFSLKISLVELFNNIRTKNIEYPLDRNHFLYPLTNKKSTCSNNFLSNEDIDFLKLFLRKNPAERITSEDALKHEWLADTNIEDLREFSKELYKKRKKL

outcome, inactive:
CC(C)Nc1ccc(Nc2ccnc3cc4ccccc4cc23)cc1
CCOC(=O)c1ccc(NC(=O)N[C@H]2CCN(CCCCCNC(=O)/C=C/c3ccc(Cl)c(Cl)c3)C2)cc1
COc1ccc2nc(C)cc(NN=Cc3ccc(F)cc3)c2c1
CCOC(=O)C1=C(C)NC2=C(C(=O)C(C(=O)OC)C(C)C2)C1c1cc(Br)c(OCC)c(OC)c1 (configuration not stated)
COc1ccc2nccc([C@@H](O)CN3CCC(NC(=O)c4ccc(Oc5ccccc5)cc4)CC3)c2c1
O=C1Nc2cccc3c2C1(CCCCN1CCC(c2c(-c4ccccc4)[nH]c4ccccc24)CC1)CCC3 (configuration not stated)
Cc1[nH]c(C)c(C2CCC(c3ccc(Cl)cc3)CC2)c(=O)c1Cl (configuration not stated)
NC(=S)Cc1ccc2c(c1)OCO2
CCN(CC)CCCSc1ccc(-c2ccc(SCCCN(CC)CC)cc2)cc1

target: Calcium-dependent protein kinase 4 (Plasmodium falciparum (isolate 3D7)) (UniProt Q8IBS5); experiment: PfCDPK4 kinase inhibitors, biochemical, TCAMS library (AID 1159588); settings: recombinant PfCDPK4, Kinase-Glo ATP depletion luminescence
Sequence (Q8IBS5 whole entry, looked up): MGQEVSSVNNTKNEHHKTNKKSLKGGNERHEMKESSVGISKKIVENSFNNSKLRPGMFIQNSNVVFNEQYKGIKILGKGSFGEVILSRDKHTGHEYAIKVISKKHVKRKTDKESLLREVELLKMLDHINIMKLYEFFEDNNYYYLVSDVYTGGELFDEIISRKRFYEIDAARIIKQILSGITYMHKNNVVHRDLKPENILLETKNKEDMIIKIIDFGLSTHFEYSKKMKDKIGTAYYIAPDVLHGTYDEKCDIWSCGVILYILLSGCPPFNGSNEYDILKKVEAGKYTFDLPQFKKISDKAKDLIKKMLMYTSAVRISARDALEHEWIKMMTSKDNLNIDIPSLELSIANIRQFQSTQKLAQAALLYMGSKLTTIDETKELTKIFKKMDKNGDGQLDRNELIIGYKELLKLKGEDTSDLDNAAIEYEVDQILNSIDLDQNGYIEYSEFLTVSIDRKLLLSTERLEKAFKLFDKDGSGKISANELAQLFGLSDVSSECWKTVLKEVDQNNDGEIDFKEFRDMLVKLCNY

outcome, inactive:
CS(=O)(=O)c1ccc(CCNCc2ccc(-c3ccc(CN(C(=O)C4CCCC4)C4CCN(Cc5ccccc5)CC4)cc3)nc2)cc1
CCN(CC)CCNC(=O)c1ccc(NC(=O)c2cc3c(C)nn(-c4ccc(Cl)cc4)c3s2)cc1
O=C1COC2(CN1CC1CCN(Cc3ccc(O)c(Cl)c3)C1)c1ccccc1-c1ccccc12 (configuration not stated)
CCOC(=O)c1cn(CC)c2cc(O[C@H]3CCN(C(=O)OC(C)(C)C)C3)ccc2c1=O
O=C(c1ccc(OCCn2ccnc2)cc1)N1CCC(c2ccc(Br)cc2)C1 (configuration not stated)
Cn1nccc1C(=O)NCCNCc1ccc(-c2ccc(-c3nc4ccccc4[nH]3)s2)cc1
CN1CCN(CCCN(Cc2cccc(-c3ccc(CNCc4ccc5c(c4)OCO5)cc3)c2)C(=O)Nc2ccccc2)CC1
Cc1cccc(S(=O)(=O)Nc2cccc(CCN3CCC(N4CCCCC4)CC3)c2)c1
COc1cccc(-c2nn(C)c3sc(C(=O)NCCN(C)Cc4ccccc4)cc23)c1
Cc1cnc(CS(=O)c2nc3ccc(C(F)(F)F)cc3[nH]2)cc1OCc1ccccc1 (configuration not stated)
Cc1cccc(CNc2nc(C)cc(N[C@@H](Cc3ccccc3)C(=O)NCCc3ccccc3)n2)c1
CCc1ccc(CNCC(CCNc2cc(=O)c3ccccc3[nH]2)NCc2cc(Br)cc(Br)c2)o1 (configuration not stated)
Cc1ccc(Cc2cnc(NCCSCc3ccc(CN(C)C)s3)[nH]c2=O)cn1
CCCCCCOc1ccccc1C(=O)NCCOc1ccc(Cl)cc1
Cc1cccc(Cn2c(C(N)=O)nn(-c3ccc([N+](=O)[O-])cc3C#N)c2=S)c1
CCCN(CCC)CCCOc1ccc(C(=O)c2c(-c3ccc(OCCCN(CCC)CCC)cc3)oc3ccc(Cl)cc23)cc1
O=C(/C=C/c1ccc(Cl)c(Cl)c1)NCCCCCN1CCC(NC(=O)NC2CCCC2)CC1
CCc1[nH]nc(C(=O)NC2CCN(CC3(c4ccc(OC)cc4)CCCCC3)CC2)c1C
CCN1CCN(CCCNc2ccnc3cc(Cl)ccc23)CC1
COc1nc(Nc2cccc(C)c2)nc(OC)n1
CC(C)(C)C(Cn1ccnc1)NCc1cn[nH]c1-c1ccc(-c2ccccc2)cc1 (configuration not stated)
CN(C)c1ccc(CN2CCC(NC(=O)c3ccc(-c4ccc(N(C)C)cc4)s3)CC2)cc1
O=C(NCc1cccs1)[C@H](Cc1ccccc1)Nc1ccnc(NCC2CCCCC2)n1
CCCCCCN(CCCCCC)CCCCNc1c2ccc(Cl)cc2nc2ccc(OC)cc12
Cc1cc2c(cc1C(F)(F)F)N(C(=O)Nc1cc(OCCN(C)C)cc(C(F)(F)F)c1)CC2
CNCCCNc1ccnc2cc(Cl)ccc12
COc1ccc(C)c(Nc2ccnc(Nc3ccc(-c4cnc[nH]4)cc3)n2)c1
Cc1ccc(Cn2ncc(N3CCCNCC3)c(Cl)c2=O)cc1NC(=O)Nc1ccc(-c2ccccc2)cc1
CN1CCN(c2ccnc3ccc(NC(=O)Nc4ccc(-c5ccncc5)c(C#N)c4)cc23)CC1
CC(C(=O)NC1CCN(c2ccnc(Nc3ccc(F)cc3)n2)C1)c1ccc(Cl)cc1 (configuration not stated)
COc1cc2nc(N(C)C)nc(Nc3ccc4c(cnn4Cc4ccccc4)c3)c2cc1OC
CC(C)Nc1ccc(Nc2ccnc3cc4ccccc4cc23)cc1
CCOC(=O)c1ccc(NC(=O)N[C@H]2CCN(CCCCCNC(=O)/C=C/c3ccc(Cl)c(Cl)c3)C2)cc1
